According to the supplement of paper PMC11732987, “Enantioselective OTUD7B fragment discovery through chemoproteomics screening and high-throughput optimisation” (Communications Chemistry, 2025):

Experiments:
Assay in all cases: log2 ratio of Biotin-Ahx-Ub-VS probe labelling (fragment/DMSO); higher = less target engagement (more negative = stronger competition), active = hit call of the paper (q ≤ 0.05, log2 ratio ≤ -1)
Details in all cases: compound concentration: 200 uM; treatment time: 3 h
[1] = target: T1, USP42 (UniProt Q9H9J4)
T1 sequence (whole entry): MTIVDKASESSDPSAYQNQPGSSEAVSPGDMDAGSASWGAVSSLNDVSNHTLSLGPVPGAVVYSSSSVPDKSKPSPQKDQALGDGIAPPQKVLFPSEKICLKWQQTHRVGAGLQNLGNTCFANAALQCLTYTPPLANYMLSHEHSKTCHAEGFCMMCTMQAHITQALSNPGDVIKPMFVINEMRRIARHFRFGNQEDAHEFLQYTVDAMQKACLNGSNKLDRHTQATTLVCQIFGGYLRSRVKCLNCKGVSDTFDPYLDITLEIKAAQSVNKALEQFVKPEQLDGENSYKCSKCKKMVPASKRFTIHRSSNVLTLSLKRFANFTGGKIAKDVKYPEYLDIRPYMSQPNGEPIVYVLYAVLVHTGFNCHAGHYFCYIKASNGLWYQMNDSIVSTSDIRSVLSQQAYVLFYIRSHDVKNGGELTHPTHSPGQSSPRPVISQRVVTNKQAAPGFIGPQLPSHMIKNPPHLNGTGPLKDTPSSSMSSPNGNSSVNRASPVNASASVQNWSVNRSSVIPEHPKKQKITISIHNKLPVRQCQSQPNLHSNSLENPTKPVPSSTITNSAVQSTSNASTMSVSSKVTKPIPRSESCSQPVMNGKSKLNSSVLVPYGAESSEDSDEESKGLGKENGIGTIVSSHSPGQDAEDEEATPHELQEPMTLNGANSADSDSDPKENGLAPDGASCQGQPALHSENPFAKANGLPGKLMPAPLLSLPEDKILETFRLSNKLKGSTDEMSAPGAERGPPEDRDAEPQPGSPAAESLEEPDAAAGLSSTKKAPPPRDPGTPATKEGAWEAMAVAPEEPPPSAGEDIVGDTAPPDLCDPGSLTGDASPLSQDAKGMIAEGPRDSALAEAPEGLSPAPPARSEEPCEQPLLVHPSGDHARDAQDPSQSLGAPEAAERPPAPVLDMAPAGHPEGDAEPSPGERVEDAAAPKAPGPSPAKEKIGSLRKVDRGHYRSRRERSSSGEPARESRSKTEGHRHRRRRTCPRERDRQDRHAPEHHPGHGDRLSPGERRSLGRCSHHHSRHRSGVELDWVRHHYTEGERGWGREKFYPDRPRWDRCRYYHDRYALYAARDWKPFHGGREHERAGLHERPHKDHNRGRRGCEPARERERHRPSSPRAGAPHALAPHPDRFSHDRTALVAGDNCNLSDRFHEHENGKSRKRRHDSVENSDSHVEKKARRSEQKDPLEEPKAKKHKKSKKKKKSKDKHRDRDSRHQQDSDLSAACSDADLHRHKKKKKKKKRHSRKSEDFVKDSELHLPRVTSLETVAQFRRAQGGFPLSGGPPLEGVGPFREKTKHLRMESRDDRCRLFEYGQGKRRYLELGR
In short: (§1)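 Using Biotin-Ahx-Ub-VS at 0.5 µM final for 1 h, DUBs were labelled in HEK293T lysate (495 µg per sample) that had first been treated in triplicate with fragment at 200 µM or vehicle for 3 h. NeutrAvidin enrichment, LysC and trypsin digestion and diaPASEF LC-MS/MS followed. Spectronaut label-free quantities were global-median-normalised. Values are average log2 fragment/vehicle ratios by unpaired t-test, using proteins with ≥2 unique peptides.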

[2] = target: USP46 (UniProt P62068)
Chain of USP46 (P62068 whole entry): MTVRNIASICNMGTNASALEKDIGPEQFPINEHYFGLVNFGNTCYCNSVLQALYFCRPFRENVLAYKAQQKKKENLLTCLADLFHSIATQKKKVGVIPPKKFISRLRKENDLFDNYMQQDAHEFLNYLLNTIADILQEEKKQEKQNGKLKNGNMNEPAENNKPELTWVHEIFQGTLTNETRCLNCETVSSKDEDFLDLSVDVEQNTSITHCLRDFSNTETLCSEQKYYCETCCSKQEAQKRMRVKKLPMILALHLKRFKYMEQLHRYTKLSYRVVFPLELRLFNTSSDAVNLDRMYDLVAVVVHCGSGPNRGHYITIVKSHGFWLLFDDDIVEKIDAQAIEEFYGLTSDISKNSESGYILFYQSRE
In short: as §1

[3] = target: T2, USP47 (UniProt Q96K76)
T2 sequence (whole entry): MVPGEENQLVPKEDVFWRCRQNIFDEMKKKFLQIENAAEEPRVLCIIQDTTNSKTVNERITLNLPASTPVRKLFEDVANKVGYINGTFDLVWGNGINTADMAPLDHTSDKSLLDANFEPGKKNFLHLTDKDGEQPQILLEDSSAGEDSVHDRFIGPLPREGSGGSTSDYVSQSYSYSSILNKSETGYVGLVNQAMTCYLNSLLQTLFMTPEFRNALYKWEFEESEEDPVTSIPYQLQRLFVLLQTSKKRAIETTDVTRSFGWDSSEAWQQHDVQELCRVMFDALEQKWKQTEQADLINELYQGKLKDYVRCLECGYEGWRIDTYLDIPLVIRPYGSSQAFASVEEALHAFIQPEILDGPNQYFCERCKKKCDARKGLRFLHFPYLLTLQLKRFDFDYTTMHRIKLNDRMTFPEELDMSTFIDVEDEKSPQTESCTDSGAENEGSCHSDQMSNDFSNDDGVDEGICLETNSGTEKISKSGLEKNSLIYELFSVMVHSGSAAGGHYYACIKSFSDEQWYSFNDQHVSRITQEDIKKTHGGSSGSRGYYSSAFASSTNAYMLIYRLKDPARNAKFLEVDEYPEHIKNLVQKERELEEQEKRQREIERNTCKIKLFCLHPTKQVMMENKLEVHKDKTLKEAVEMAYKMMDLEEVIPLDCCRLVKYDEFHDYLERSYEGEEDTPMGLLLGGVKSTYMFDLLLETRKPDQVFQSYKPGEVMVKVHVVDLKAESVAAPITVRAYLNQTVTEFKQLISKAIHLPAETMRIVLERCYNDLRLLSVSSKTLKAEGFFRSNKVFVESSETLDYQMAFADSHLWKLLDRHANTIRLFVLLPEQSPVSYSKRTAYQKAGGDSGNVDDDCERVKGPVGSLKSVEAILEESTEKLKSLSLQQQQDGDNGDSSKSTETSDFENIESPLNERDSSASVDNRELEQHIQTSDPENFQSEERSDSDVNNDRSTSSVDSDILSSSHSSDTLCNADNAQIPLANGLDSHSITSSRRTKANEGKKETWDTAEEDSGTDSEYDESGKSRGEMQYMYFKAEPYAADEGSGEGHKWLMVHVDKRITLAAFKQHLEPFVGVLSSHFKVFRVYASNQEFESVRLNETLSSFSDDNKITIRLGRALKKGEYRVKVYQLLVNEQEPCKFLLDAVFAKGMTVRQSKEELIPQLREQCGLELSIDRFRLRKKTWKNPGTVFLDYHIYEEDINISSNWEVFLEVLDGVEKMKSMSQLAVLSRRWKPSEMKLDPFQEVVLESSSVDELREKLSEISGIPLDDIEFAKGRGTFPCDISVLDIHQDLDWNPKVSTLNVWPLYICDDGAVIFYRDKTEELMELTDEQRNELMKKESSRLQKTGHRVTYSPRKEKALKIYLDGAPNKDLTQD
In short: as §1

[4] = target: T3, USP48 (UniProt Q86UV5)
T3 sequence (whole entry): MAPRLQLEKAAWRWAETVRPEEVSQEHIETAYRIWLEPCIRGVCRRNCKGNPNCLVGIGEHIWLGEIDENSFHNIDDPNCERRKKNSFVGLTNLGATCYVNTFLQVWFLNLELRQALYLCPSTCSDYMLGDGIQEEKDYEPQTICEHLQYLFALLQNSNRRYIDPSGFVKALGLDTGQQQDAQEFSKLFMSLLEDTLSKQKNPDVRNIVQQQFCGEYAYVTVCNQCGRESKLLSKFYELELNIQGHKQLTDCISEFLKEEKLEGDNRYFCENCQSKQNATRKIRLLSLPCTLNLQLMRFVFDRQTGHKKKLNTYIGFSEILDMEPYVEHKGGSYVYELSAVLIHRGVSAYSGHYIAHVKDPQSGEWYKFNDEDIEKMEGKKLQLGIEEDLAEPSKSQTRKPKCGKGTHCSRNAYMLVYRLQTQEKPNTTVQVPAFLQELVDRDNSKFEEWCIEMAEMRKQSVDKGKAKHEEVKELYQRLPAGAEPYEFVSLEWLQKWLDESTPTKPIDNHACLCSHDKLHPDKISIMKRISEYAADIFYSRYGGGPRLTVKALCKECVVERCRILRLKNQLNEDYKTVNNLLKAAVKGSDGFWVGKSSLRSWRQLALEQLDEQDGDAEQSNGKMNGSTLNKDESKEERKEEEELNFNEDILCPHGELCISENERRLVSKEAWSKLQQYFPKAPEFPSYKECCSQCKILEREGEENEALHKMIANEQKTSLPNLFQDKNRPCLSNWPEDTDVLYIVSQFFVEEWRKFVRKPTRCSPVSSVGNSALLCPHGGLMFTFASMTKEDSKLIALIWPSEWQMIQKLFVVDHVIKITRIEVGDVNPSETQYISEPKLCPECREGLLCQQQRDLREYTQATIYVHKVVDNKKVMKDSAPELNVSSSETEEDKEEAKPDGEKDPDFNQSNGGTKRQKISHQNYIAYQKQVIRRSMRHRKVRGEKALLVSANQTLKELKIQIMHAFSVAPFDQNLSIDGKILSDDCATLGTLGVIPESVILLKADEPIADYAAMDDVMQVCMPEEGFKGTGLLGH
In short: as §1

[5] = target: T4, USP5 (UniProt P45974)
T4 sequence (whole entry): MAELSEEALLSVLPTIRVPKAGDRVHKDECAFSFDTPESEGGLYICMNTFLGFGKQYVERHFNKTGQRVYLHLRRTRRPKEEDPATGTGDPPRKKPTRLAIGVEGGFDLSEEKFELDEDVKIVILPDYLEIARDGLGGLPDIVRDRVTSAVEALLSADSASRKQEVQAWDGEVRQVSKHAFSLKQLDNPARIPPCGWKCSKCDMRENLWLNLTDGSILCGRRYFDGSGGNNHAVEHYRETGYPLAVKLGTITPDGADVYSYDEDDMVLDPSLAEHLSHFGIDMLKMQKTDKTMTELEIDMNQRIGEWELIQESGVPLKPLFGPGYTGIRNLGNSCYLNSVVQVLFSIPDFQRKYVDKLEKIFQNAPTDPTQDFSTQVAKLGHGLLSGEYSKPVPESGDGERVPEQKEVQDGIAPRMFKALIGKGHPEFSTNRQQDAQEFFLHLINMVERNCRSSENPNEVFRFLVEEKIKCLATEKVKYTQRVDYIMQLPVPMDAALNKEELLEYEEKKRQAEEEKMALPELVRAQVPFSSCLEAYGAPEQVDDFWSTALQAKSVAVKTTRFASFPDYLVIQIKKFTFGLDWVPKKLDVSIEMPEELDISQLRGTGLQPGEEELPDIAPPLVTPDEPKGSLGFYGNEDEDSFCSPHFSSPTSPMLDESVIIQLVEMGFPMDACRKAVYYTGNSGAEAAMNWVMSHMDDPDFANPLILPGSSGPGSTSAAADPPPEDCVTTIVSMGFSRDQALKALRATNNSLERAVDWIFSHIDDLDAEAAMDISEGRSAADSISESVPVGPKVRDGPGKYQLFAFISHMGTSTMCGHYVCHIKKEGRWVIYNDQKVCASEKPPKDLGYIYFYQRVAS
In short: as §1

[6] = target: USP54 (UniProt Q70EL1)
Chain of USP54 (Q70EL1 whole entry): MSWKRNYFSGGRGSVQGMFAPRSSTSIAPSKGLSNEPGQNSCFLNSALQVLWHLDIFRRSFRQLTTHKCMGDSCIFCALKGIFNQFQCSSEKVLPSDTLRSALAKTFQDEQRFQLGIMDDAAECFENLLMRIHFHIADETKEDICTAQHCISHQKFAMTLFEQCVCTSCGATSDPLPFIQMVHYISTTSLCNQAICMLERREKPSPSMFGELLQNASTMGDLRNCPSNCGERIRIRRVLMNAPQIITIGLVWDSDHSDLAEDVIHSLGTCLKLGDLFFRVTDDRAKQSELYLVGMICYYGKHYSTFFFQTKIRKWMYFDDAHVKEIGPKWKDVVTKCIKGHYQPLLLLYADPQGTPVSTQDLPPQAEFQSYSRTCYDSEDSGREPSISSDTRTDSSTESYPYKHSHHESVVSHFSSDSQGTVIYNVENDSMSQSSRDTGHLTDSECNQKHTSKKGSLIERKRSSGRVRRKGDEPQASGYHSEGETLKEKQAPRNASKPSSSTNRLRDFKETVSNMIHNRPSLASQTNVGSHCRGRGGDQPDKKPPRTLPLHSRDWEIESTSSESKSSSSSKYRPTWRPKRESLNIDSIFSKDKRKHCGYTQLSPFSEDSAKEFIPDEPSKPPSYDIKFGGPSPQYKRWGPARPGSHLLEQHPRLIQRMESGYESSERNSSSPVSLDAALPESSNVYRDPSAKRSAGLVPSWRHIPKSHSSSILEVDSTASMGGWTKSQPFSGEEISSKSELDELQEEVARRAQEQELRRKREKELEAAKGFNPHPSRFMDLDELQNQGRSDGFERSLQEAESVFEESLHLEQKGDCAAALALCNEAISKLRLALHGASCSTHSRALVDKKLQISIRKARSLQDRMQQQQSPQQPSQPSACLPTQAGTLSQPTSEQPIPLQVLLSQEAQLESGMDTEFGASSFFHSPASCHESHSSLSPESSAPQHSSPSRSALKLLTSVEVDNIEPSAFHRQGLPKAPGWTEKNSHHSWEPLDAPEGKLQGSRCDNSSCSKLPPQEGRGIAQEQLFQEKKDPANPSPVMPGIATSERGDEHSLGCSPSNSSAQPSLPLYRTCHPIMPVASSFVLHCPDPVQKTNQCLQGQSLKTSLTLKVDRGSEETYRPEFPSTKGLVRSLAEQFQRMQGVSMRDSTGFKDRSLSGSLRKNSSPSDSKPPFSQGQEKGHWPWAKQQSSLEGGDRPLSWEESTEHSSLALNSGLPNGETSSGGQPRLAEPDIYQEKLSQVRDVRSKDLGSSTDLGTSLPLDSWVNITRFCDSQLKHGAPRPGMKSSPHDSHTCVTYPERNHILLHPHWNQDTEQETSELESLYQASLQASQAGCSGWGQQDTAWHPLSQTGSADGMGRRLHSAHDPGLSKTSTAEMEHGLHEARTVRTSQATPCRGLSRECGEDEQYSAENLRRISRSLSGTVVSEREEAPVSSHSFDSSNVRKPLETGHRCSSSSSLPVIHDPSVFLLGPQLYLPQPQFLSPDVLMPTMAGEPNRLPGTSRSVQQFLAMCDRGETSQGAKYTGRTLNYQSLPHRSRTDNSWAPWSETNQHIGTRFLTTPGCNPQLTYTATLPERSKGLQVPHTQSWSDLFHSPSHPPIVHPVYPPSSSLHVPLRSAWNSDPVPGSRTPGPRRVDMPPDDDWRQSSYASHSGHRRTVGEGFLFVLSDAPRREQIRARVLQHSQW
In short: as §1

[7] = target: USP7 (UniProt Q93009)
Chain of USP7 (Q93009 whole entry, looked up): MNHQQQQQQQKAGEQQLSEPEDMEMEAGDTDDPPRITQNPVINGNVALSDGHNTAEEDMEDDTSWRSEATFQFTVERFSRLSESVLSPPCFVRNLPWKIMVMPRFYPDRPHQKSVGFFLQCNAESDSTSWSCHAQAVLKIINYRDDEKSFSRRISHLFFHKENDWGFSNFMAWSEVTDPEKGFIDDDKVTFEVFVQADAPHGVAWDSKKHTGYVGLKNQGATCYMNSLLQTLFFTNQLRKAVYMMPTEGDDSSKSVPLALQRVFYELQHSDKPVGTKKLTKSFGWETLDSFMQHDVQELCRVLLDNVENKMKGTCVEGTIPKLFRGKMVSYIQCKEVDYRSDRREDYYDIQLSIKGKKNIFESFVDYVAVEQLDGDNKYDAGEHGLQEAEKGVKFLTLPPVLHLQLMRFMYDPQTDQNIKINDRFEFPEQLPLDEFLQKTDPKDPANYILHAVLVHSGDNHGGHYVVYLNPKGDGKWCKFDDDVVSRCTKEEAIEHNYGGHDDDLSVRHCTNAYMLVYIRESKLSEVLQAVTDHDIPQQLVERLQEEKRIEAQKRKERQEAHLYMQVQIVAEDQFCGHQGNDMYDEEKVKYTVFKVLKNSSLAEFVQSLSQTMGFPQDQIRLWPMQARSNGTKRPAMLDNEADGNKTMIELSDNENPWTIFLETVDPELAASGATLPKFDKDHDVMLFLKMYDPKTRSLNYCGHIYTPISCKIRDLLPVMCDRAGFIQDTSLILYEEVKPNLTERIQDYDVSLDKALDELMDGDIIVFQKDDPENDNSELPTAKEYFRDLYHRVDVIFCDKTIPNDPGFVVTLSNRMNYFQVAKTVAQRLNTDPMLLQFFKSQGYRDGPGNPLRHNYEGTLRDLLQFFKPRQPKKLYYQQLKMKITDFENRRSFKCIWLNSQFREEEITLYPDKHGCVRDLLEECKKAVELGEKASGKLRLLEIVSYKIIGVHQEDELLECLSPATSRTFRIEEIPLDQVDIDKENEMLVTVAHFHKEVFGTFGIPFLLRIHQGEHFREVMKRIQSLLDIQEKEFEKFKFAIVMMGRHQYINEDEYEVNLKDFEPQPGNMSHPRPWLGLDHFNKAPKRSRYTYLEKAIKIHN
In short: as §1

[8] = target: T5, USP8 (UniProt P40818)
T5 sequence (whole entry): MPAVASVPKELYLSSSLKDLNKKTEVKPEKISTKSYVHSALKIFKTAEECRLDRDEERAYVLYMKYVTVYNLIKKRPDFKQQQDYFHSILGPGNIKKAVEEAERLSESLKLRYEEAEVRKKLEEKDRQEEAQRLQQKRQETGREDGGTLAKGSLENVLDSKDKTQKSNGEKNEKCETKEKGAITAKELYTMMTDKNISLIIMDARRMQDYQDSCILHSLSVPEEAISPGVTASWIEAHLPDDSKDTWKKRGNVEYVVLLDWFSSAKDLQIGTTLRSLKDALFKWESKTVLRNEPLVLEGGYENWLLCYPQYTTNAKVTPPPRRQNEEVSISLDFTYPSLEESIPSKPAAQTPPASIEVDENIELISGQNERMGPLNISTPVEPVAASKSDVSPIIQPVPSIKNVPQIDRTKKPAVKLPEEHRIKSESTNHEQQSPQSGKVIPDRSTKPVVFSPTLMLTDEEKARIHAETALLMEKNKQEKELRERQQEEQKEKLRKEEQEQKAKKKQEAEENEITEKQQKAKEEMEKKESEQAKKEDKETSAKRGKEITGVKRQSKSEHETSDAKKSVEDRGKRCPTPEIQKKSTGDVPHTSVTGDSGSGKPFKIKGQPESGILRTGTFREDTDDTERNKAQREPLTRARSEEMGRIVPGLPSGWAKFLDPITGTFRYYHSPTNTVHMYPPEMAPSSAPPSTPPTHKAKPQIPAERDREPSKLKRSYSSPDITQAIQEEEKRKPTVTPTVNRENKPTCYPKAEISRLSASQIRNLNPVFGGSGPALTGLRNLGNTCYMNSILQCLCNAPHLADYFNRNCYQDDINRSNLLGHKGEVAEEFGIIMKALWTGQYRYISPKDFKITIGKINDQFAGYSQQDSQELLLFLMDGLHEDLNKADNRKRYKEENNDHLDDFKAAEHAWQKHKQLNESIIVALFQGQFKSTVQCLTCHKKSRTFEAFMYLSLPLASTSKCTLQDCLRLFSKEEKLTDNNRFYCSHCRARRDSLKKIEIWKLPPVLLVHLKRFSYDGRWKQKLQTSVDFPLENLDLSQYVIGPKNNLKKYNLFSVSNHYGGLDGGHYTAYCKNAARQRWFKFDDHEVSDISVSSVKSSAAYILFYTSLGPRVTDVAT
In short: as §1

Measured: log2 ratio of Biotin-Ahx-Ub-VS probe labelling

O=C(CCl)NCc1noc(C2CC2)n1
inactive: [1] -0.112 | [2] -0.0864 | [3] -0.0714 | [4] -0.135 | [5] -0.183 | [6] 1.02 | [7] -0.262 | [8] -0.421
